# An excerpt weighted towards active compounds, which were near 9.2% of everything screened.
# Rab9 promoter act: activators of Rab9 promoter | Huh7 Rab9 promoter-luciferase reporter, luminescence, 24 h | Potency, µM (doses to about 9.22 µM), for the others: at the highest dose activation, negative = inhibition, hits mostly activators | 2.8% of 320,000 active | AID 485297; further: % of control where 0% means no effect; nearly all actives have a fitted effect of over 60% in size
#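 Cell-based reporter: Huh7 stable for Rab9 promoter-driven luciferase, plated in reduced-serum medium with 10% FBS at 1500 cells/well, compound-treated 24 h at 37 °C, luminescence read after 10 min reagent.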
# ELG1 genotoxic: genotoxicity induction in ELG1-luciferase HEK293T cells; HEK293T ELG1-luciferase reporter, luminescence, 16 h; Potency, µM (series often up to 46 µM), for inactives: at the top dose activity change, positive = activation, most hits filed as activators; 1.3% of 330,000 active; AID 504466; further: % of control where 0% means no effect; nearly all actives have a fitted effect of over 60% in size
#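 16 hr compound incubation (37 °C, 5% CO2) of HEK293T cells carrying luciferase-tagged ELG1; luciferase then measured by ONE-Glo luminescence after 30 min at RT.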
# ELG1 repair inh: ELG1-dependent DNA repair inhibition | Potency, µM (doses to about 46.1 µM), for the others: top-dose activity change, negative = inhibition, actives largely listed as inhibitors | HEK293T ELG1-luciferase reporter, luminescence, 16 h; DNA damage induced by 5-fluorouridine | 2.3% of 330,000 active | AID 504467; further: on the % scale 0 is the no-effect control and ±100 the full control effect; nearly all actives have a fitted effect of over 55% in size
#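 HEK293T cells expressing luciferase-tagged ELG1 (2,000/well) received 5-Fluorouridine plus compound or DMSO for 16 hr at 37 °C. Luciferase was read by ONE-Glo luminescence after 30 min at room temperature.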
# SMN2 splice up: SMN2 splice variant enhancement. 2.8% of 210,000 active. AID 1458. HEK293 SMN2-luciferase splicing reporter, luminescence, 30-36 h. Potency, µM (highest dose often 46.1 µM), for the others: at the top dose activity change, positive = activation, actives largely listed as activators; further: % of control where 0% means no effect; nearly all actives have a fitted effect of over 55% in size
#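 HEK293 cells carry an SMN2 […]–luciferase reporter in which exon 7 inclusion puts luciferase in frame. Cells were plated 10-12 h before compound addition, then incubated 30-36 h at 37C. ONE-Glo luminescence was read; sodium butyrate at 4.5 mM final served as control.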
# NPC1 prom act: activates the NPC1 promoter. Huh7 NPC1 promoter luciferase reporter, 24 h. Potency, µM (highest dose often 9.22 µM), inactives show at the top dose activation, usual class: activators. 2.4% of 320,000 active; further: % of control where 0% means no effect; nearly all actives have a fitted effect of over 60% in size
#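 NPC1 promoter–luciferase Huh7 cells; 24 h compound; luminescence.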
# FLuc modulator: counter-screen for miR-21 project: firefly luciferase inhibitors or activators; P08659; purified FLuc, Km substrates, luminescence inhibition; Potency, µM (top dose mostly 57.5 µM), for the others: at the highest dose activity change, negative = inhibition, actives largely listed as inhibitors; 6.9% of 360,000 active; AID 588342;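 further: plate controls were vehicle for no effect and reference inhibitor for full effect; nearly all actives have a fitted effect of over 55% in size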
# Target sequence (P08659 whole entry, looked up): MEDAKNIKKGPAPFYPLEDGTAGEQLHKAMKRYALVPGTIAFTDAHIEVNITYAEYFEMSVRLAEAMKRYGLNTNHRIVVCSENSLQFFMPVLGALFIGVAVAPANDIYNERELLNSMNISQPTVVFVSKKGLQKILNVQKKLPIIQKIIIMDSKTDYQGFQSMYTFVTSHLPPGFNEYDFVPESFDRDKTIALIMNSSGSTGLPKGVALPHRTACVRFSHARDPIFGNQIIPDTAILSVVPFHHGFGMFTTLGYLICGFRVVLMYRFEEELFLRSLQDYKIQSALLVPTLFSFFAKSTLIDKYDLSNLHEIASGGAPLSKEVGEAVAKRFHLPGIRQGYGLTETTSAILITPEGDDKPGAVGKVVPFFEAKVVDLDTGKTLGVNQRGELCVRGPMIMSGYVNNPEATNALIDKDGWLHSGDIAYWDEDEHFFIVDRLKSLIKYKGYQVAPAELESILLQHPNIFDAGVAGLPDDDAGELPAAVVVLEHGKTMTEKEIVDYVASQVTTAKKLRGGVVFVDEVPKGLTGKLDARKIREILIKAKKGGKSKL
#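 Purified P. pyralis luciferase, 10 nM final, with Km-level 10 uM D-luciferin and 10 uM ATP in 50 mM Tris acetate pH 7.5, 10 mM Mg acetate, 0.01% Tween-20, 0.05% BSA; 6-point qHTS titration about 60 µM downward; luminescence read.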
# Active calls of the source: *; ? = inconclusive; · = no result shown; [ ] = remark or other dose. The call rests on the fitted dose curve; in most records, active means well fitted curve in the direction sought with a large enough effect; inconclusive means small, poorly fitted or top-dose-only effect, or another doubt; inactive means no such curve, though single readings can be large; an effect the other way counts as inactive or inconclusive. Potency means the concentration at half of the fitted maximal effect.
SMILES,Rab9 promoter act,ELG1 genotoxic,ELG1 repair inh,SMN2 splice up,NPC1 prom act,FLuc modulator
CCn1c(SCc2ccc(C#N)cc2)nnc1-c1ccc(S(=O)(=O)N2CCCCC2)cc1,-1%,-9%,10µM*,-50%,0%,0%
O=C(Nc1ccc(F)cc1)Nc1nnc(-c2ccncc2)s1,-13%,-13%,?,-60%,-3%,-12%
COc1ccc(N=Cc2c(O)c3ccccc3oc2=O)cc1,4%,16%,?,9%,0%,0.76µM*
COc1cccc(NC(=O)c2ccccc2-c2ccccc2C(=O)O)c1,1%,-2%,-18%,·,-2%,1%
Cc1ccc(OC(C)C(=O)O)cc1C (stereo not given),9%,-2%,14%,11%,-2%,-4%
O=C(O)c1ccccc1NCn1c(=S)sc2ccccc21,·,·,·,-9%[9.22 µM],·,·
O=C(Cn1nc(C(=O)O)c2ccccc2c1=O)c1c[nH]c2ccccc12,-1%,2%,3%,·,-7%,15µM*
O=S(=O)(c1ccc2c(c1)OCCO2)N1CCC(c2nc3ccccc3[nH]2)CC1,-2%,-20%,?,-24%,-2%,3%
COc1ccc(Nc2nnc(SCC(=O)/C=C3/N(C)c4ccccc4C3(C)C)s2)cc1,-22%,-16%,26µM*,-66%,-13%,?
COc1ccc(C(=O)Nc2ccc(C3(C#N)CCCC3)cc2)cc1,21%,0%,-4%,-1%,14%,4.8µM*
CC(C)c1nnc(NC(=O)C2CCCN2C(=O)Nc2cccc(Cl)c2)s1 (stereo not given),3%,0%,13%,·,-3%,0%
CCOCCCNC(=O)CN1C(=O)COc2ccc(S(=O)(=O)N3CCOCC3)cc21,-4%,-2%,6%,6%,0%,-1%
CCn1c(SCC(=O)Nc2ccccc2N2CCCCC2)nc2c1c(=O)n(C)c(=O)n2C,-9%,-16%,18µM*,-19%,-3%,3%
O=C(/C=C/NNC(=O)c1ccccc1O)c1ccccc1,14%,4%,-7%,·,18%,19µM*
Cc1cc(C=C2C(=O)CCCC2=O)c(C)n1-c1ccccc1,0%,2%,23%,4%,1%,17µM*
O=C(Nc1cccc(/C=C/c2ccccn2)c1)c1cc(Cl)ccn1,2.8µM*,?,?,·,?,19µM*
C(=N\Nc1nc(-c2ccccn2)nc2ccccc12)/c1ccccc1,-30%,-11%,?,·,-9%,11µM*
NC(=O)c1c(NC(=O)c2ccco2)sc2c1CCC2,2µM*,11µM*,?,13µM*,3.5µM*,9.5µM*
COc1ccc(-c2nc3ccccc3n2OC(C)C(=O)O)cc1 (stereo not given),0%,?,?,·,-2%,11µM*
CCOC(=O)c1c(C)[nH]c(C(=O)OCC(=O)Nc2sc(C(=O)N(C)C)c(C)c2C(=O)OCC)c1C,-2%,-37%,12µM*,·,-5%,4%
COc1cccc(NC(=O)Nc2cccc(-c3cn4cccnc4n3)c2)c1,·,·,·,-7%,·,6.7µM*
Cc1nn(C)c(C)c1CCC(=O)N1CCCC(C(=O)c2cccc(OC(C)C)c2)C1 (stereo not given),1%,0%,-6%,·,8%,-13%
Cc1coc2c(C)c3oc(=O)c(CCC(=O)NCc4ccccn4)c(C)c3cc12,-2%,-1%,?,·,0%,-3%
COc1ccc(Sc2ccc(/C=C3\C(=O)NN(c4ccccc4)C3=O)o2)cc1,-7%,4%,6%,0%,-3%,-17%
O=C(Nc1ccc(Oc2cccc(C(F)(F)F)c2)nc1)c1ccco1,-5%,-12%,10µM*,·,-3%,0%
SMILES,Rab9 promoter act,ELG1 genotoxic,ELG1 repair inh,SMN2 splice up,NPC1 prom act,FLuc modulator
Cc1ccc(S(=O)(=O)Nc2cc3c(cc2NCc2ccccc2)n(C)c(=O)n3C)c(C)c1,·,·,·,10µM*,·,?
Cc1cccc(/C(N)=N/OC(=O)c2ccncc2)c1,4µM*,?,?,·,1.1µM*,8.5µM*
COc1cc(/C=N/NC(=O)c2cccc([N+](=O)[O-])c2)ccc1OCc1ccccc1,1%,-2%,?,0%,-2%,10%
CC(C)NC(=O)C1CCC(Cn2c(=O)c3sccc3n(CC(=O)NCc3ccccc3)c2=O)CC1 (stereo not given),·,·,·,·,·,1%
Cc1nc(N2CCOCC2)c2nc(-c3ccccc3)n(CCN(C)C)c2n1,·,·,·,0%,·,·
Cc1ccc2oc(-c3ccc(C)c(NC(=O)C(C)(C)Oc4ccc(Cl)cc4)c3)nc2c1,·,·,·,?,·,3.8µM*
Cc1ccc(NC(=O)COc2ccc(CCO)cc2-n2nc3ccccc3n2)cc1C,-7%,-5%,18µM*,-21%,-1%,2%
C/C(=N\NS(=O)(=O)c1ccccc1)c1cccc(NC(=O)c2cccc(Cl)c2)c1,-3%,-3%,-12%,-1%,2%,24µM*
COc1ccc(C=O)cc1CN1CCCN(Cc2ccc(Cl)cc2)S1(=O)=O,5%,-3%,-18%,·,5%,1%
CCCCn1c(NS(=O)(=O)c2ccccc2)c(S(=O)(=O)c2ccc(C)cc2)c2nc3ccccc3nc21,-7%,-11%,18µM*,-33%,-2%,4%
CCCCN(C(=O)CSCC(=O)Nc1ccc(C)cc1)c1c(N)n(CC(C)C)c(=O)[nH]c1=O,-2%,2%,14%,·,0%,0%
COc1ccc(C(=O)NN)cc1,-1%,1%,?,·,-3%,-10%
Cc1n[nH]c(C)c1CCc1nc2c3ccccc3nc(SCC(N)=O)n2n1,4%,-5%,23µM*,-10%,-1%,-3%
COc1ccc(CCNC(=O)c2ccc3c(c2)sc2nc(-c4ccccc4)cn23)cc1OC,·,·,·,·,·,5%
CC(=O)c1ccc(NC(=O)CCc2nnc3ccc(N4CCC5(CC4)OCCO5)nn23)cc1,22%,?,?,·,29%,?
COCCNc1nc(C)nc2c1nc(-c1ccccc1)n2CCCN1CCCCC1C (stereo not given),·,·,·,-5%,·,·
CCOC(=O)Nc1nnc(-c2ccc(OC)cc2)s1,?,?,?,18%,21%,4.8µM*
COc1cc(/C=N/N(C)C)ccc1OC(=O)c1cccs1,10%,8%,5%,2%,-6%,27µM*
O=C(Nc1nc(-c2ccc3c(c2)OCO3)cs1)C1COc2ccccc2O1 (stereo not given),0%,0%,-2%,6%,0%,?
O=C(CCN1C(=O)/C(=C\C=C\c2ccccc2)SC1=S)Nc1ccc(C(=O)O)cc1,29%,?,?,·,?,0.95µM*
Cc1sc(NC(=O)C2CSC3(C)CCC(=O)N23)nc1-c1ccc(F)cc1 (stereo not given),-3%,-13%,18µM*,·,-2%,-3%

# Screening results deposited in PubChem BioAssay by National Center for Advancing Translational Sciences (NCATS).
